In the supplement of paper PMC12632987:

B1: usp_38_diff_out_20_123_457 (protein)
chain: MEKLKAEAEALLKRAEALLENAKQILKFVKAGVLSEEQVEEHIEMIEEHIKYLEEELKKLKAAAPELKELLEKVEKAIKETKKVREEIKKELEKRRKEKE
B2: usp_38_diff_out_20_123_458 (protein)
chain: SSEALERAERLLRQAEQLLENAEQILKFVKAGALSEETVEEHIKFIETHIKYLEEELERLEEEHPELEELLERIREILERTRKVLEEIKKALEKRRKEKE
B3: usp_38_diff_out_21_100_459 (protein)
chain: MEEIKKEIKEELEKAEKALKEAIKLLKEGAKKEEILKKLDEALSHLVRAQYLAAKISFELAHKISEIIDIVQEAKKLLDTDKEKALELLEKALKELKELK
B4: usp_38_diff_out_22_164_477 (protein)
chain: MEEKIKKEVKEKIEKIAEETKKKIDELFAEAKANPEKKEEYIKKARMLLIESNKEIKEYIEKTVKENNLSEETKEELNSHATVQNLKVLNYLDEKIEELK
B5: usp_38_diff_out_22_164_478 (protein)
chain: SEEEILKKVKEELEKLAEETKKELDKLFEEAKANPEKKEEYIQEAQMLIIKTQKEMNDYIEETVKKYNLSEETKEELKSHRTVLNLKVLNYLDEKIEELK
B6: usp_38_diff_out_22_164_479 (protein)
chain: SEEEILEKLKEEIEKLAEETKKKLEELAKKAKENPEKKEEYLKQMRMLVIQTQQKMGDLIDEAAKKYNLSEETVEELRSHRTVQSLKVLNYLDELEKELE
B7: usp_38_diff_out_22_164_481 (protein)
chain: KEEEIKEKLKKEIEEKIKETKKELDKLFAKAKADPEKKEEYIKEARMLLIKTQKELLELIEKTVKENNLSEETKEELRSFLTVQMLKLLNYLDEKEEELK
B8: usp_38_diff_out_22_74_482 (protein)
chain: SAEAEAVAATKAEIEKLTAETLKKLDELYKEAKKYIEAGDYKNARRKLAEMDDLVTETVIYLNKVALAEGAVHDLALAKANEIRKKATEINEELEKLLKE
B9: usp_38_diff_out_22_74_483 (protein)
chain: SAEEAETEALKKEIDEKVKKTKEELDRLRAEAKAAIAAGRYREARRLLAEMDDLVTDTVIWLNKVALAHGAVHDYALAKANEIREYATKINAELEALLEA
B10: usp_38_diff_out_22_74_484 (protein)
chain: SAEEEETEKLRKEIEERKAETLARLEELRAAARAALAAGDERAARRLLAELDDLVTDTVIWLNKVALAHGAIHDYALETALEIRERATAIVAELEAALAA
B11: usp_38_diff_out_22_74_485 (protein)
chain: SAEEEANAALRAEIDAKVADWNKYREEAERRIEEAIAAGRYREARRLLAELDDKTTDLIIWLNKQALANGAIHDYALAKAEEIRKKTTEVVERAEARLAA
B12: usp_38_diff_out_22_74_486 (protein)
chain: SAEAEEVAKIKAEIDKLVAELNAYLEKAKEEAEKAIAAGRLREARRIRAEMDDKVTDAIITLNKIALANGAIHDYALAKAQEIRDKSTKVFEEIDARLAA
B13: usp_38_diff_out_22_74_487 (protein)
chain: SAAEKAQEEAKKKLEELLKEFNEELEKYLKEAKKAIEAGNLKEARRILGEFTSKFAELSSKIAKAAWEAELPLDEIQKIMTDLTKKAAEAVKEMEEAIKA
B14: usp_38_diff_out_23_30_488 (protein)
chain: SPLEEAKKRLREAAEKARKEATEIKKKAEELKKKAENEYLKALANQVIDAANDFIEDLDIWLSRIDEYDEARLLRLTEYVEASLAHLKQLYEDLLKEFKK
B15: usp_38_diff_out_24_27_495 (protein)
chain: EEEKKKLLEKLIEKFEKILELAKKAVGADLATRIKLSSEIDELLEEARKLAKELGIPEVEKLVTQVAIQASIVLSGSEEMEEAIKEIEKIIEELKKLLKE
B16: usp_38_diff_out_24_27_497 (protein)
chain: EEEKKEKLEKLIKKFEEILKLAKEAVGADLATRIRLSREIDELLEEARKLAEELGIEEVKKIVTEVAVKASIVLSGSEEMEEAIEEIEKLIEEAKKLLEE
B17: usp_38_diff_out_24_27_499 (protein)
chain: EEEKQKLLKELLKKFEEILKLSEKAVGADLATRIKLSSEIDEKLEEARKLAKELGDEEIEELVTKVEIAANIVLSGSEEAEEALKEIKKLVEELKKKIEE
B18: usp_38_diff_out_24_27_500 (protein)
chain: EKEKEEKIKKVKELFEEIEKLVKESRTADIAGRIRISSEVDELFEEIRKIAKELGNEEALKLIDKAKAQAFAIISGDENWEEHLKELKKLFEEILKEFEK
B19: usp_38_diff_out_24_27_501 (protein)
chain: SAEHEKKLEKAKELLKKILELAEKAQTGDIATRIKASSEIDELFEELKKIAEEENNEELLKLLTELKTKVYAVLSGHPNAEEHLKEAKKLAEKFLEELKK
B20: usp_38_diff_out_24_27_502 (protein)
chain: EEEKKKKLEEIKKLLEEILALLKASQTGDIATRIKASSEIDELFEKIEKILKELGNEEGLELLTELKTQAYAVLSRSPDWQEHLAKAKELAEKIIKLAKK
B21: usp_38_diff_out_24_27_503 (protein)
chain: EEERKEKIERLKKLLEEILKLLEESRTGDISVRIRASSEIDELAEEIRKILEELGNEEGLELLTEFETQVYAVLSRSPNWEEHFEKAKELAEKILELAKK
B22: usp_38_diff_out_24_27_504 (protein)
chain: SEEHEKKLEELKKLLEEILKLLEESKTGDISVRIKASSEIDELFKEIEKILKELGNEEGLKLLKEFKTQAYAVLSRSPDWEEHLKKAKELAKKILELVEK
B23: usp_38_diff_out_24_27_505 (protein)
chain: SEELEKALEKALKLLEDIAEDLKEAQKKGPTALFVVKRKHVDEIDKLREELEKLGPELAREVTTILLAFLNRSAADPEKREEYLKEAKEKIKEAFEKHKK
B24: usp_38_diff_out_2_113_460 (protein)
chain: DEEERKELAELYKKTILEGAEKLLKRTKKGTLSTATQIAMLGGIVHAAKEAAKLDPSVKPVLEEVIKKLKEIAELVKDKNPELYAATQKAIEEIEKILKE
B25: usp_38_diff_out_2_113_461 (protein)
chain: SEEERKERAEDLKEIITEGSDYLLEKAKKGTLSGDTMIVMIGGIVHAAKEAFALDPSVKPTIEEAIKKLEEIKELYKDRNPEVAKAIEDAIKELKALLAK
B26: usp_38_diff_out_2_113_463 (protein)
chain: SEEERRERAEDLARIILEGSEYLLEKAKRGTLSGETMITMIGGIVHAAEEAFRLDPSVAPVIKRAIEKLKEIAELYKDKNPEVYEAIKEAIERLEKLLAE
B27: usp_38_diff_out_2_113_464 (protein)
chain: DPEERQRLALLLRDTVVSGADYLLEKAKKGTLSSDTIITMIGGITHAARELAALDPSAKPALEEVAKKLKEIAEIYKDKDEEVKKAVEEAIKEIEALIKA
B28: usp_38_diff_out_2_113_465 (protein)
chain: EEEERARLTQLYVDTILEGSDQLLRRAKRGTLSSTTMITMIGGIVEAAREAFRLDPSVKPVLEEVAKKLAEIAEIYADKDAETAAAVKAAIAEINALIEA
B29: usp_38_diff_out_2_113_466 (protein)
chain: DPEERAEEAALYRDIILEGAELLLRKAKKGMLTPDRTRVMLGGIVHAAEVAYELDPSVAPDIERVIEKLEEVRELVKDKNPEVAAEIEKAIEELKAILER
B30: usp_38_diff_out_2_113_467 (protein)
chain: DPEERREEAELYRDIILEGADKLLRLAERGMLTPDRTRVMLGGIVHAAREAMELDPSTRPTIEEVIEKLERVRKLVEGKNPEIAKEVERAIEELKEILKE
B31: usp_38_diff_out_2_113_468 (protein)
chain: DPEQKKEEAQLYKDIILEGADKLLELAKKGMLTPDRTKVMLGGIVHAAREAYELDPSVKPVIEEVIEKLEEIKELVKDKNPEIAKEIEEAIEELKKILEE
B32: usp_38_diff_out_2_113_470 (protein)
chain: DPEERKKEAELYKKIILEGAEQLLRLAKKGRLTPDRTRVMLGGIVEAARRAYELDPSVKPVIEEVIKKLEEVEKLVKDKNPEVAAAIKEAIKELKKILKE

Target: T1, USP38, Q8NB14
T1 chain: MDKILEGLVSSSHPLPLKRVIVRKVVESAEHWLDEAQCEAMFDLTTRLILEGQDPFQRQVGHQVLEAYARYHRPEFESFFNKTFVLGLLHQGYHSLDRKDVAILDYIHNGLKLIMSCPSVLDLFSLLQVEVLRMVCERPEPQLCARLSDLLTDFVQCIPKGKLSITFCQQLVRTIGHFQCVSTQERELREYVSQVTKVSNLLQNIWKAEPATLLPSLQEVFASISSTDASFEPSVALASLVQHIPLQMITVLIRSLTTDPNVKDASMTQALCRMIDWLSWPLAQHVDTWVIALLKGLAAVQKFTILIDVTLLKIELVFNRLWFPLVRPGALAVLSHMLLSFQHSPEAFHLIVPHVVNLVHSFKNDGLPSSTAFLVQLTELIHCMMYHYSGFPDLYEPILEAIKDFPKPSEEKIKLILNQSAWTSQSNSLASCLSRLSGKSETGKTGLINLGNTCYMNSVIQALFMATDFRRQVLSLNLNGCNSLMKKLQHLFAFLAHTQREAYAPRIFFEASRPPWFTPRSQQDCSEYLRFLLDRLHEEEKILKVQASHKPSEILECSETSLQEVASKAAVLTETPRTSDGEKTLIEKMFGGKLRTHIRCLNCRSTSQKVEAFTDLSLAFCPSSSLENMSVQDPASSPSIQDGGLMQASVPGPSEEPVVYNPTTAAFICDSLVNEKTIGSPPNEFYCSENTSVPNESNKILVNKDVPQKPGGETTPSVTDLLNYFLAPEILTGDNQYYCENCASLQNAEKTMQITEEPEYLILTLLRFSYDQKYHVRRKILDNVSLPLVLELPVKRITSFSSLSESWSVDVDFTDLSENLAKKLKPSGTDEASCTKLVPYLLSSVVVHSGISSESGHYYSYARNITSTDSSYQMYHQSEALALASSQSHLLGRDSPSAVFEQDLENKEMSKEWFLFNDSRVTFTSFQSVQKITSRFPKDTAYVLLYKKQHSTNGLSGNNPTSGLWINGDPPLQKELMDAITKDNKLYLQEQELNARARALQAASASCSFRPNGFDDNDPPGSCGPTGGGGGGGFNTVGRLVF
Experiment: median log2 fold change of GCK-ALFA target abundance (FLAG IP / Myc IP barcode read proportion) (log2 ratio); each designed protein is fused to an ALFA-tag nanobody in HEK293 cells to bring the named protein to FLAG-tagged glucokinase (GCK); Myc marks an untargeted standard; higher = target protein stabilised (more abundant)
Settings: target protein: 3xFLAG-MCP-GCK-ALFA reporter; HEK293 landing pad (RPLP)
Outline: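 Sequencing of reverse-transcribed, amplified circular RNA barcodes from anti-FLAG and anti-Myc immunoprecipitates provided the readout for an ALFA-nanobody-fused binder library recombined into HEK293 landing-pad cells. Those cells were induced with 2 μg mL^−1 doxycycline, transfected with a plasmid expressing a FLAG-tagged target and a Myc-tagged standard, and lysed after 48 h. Target abundance is the per-binder median log2 ratio of FLAG to Myc barcode read proportions. Only barcodes at a proportion of ≥10^−7 in both replicates and binders with ≥3 barcodes per replicate were kept, with a 10^−6 pseudocount added before the two replicates were pooled.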

| Binder | median log2 fold change |
| --- | --- |
| B1 | 0.24 |
| B2 | 0.0141 |
| B3 | -0.0676 |
| B4 | 0.309 |
| B5 | 0.187 |
| B6 | 0.177 |
| B7 | -0.692 |
| B8 | 0.312 |
| B9 | 0.0676 |
| B10 | 0.0294 |
| B11 | -0.0773 |
| B12 | -0.198 |
| B13 | -0.392 |
| B14 | 0.13 |
| B15 | 0.368 |
| B16 | 0.276 |

| Binder | median log2 fold change |
| --- | --- |
| B17 | 0.204 |
| B18 | 0.364 |
| B19 | 0.157 |
| B20 | 0.548 |
| B21 | -0.574 |
| B22 | 0.3 |
| B23 | 0.427 |
| B24 | 0.123 |
| B25 | -0.00144 |
| B26 | -0.229 |
| B27 | 0.0135 |
| B28 | 0.0889 |
| B29 | -0.156 |
| B30 | 0.0135 |
| B31 | 0.211 |
| B32 | 0.141 |
